MsrA inh – bovine MsrA enzyme inhibitors, primary screen, biochemical, absorbance, HTS. purified bovine MsrA, absorbance read-out. inhibition, % at 15.5 µM. 0.75% of 360,000 active. AID 651718, 2012; in the data active = inhibition above about 4.5%;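 note: 0% = vehicle wells with enzyme and 100% = reference inhibitor wells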
bovine MsrA act – bovine MsrA enzyme activators, primary screen, biochemical, absorbance, HTS; purified bovine MsrA, absorbance read-out; activation, % at 10.6 µM; 0.3% of 360,000 active; AID 602163, 2012; in the data active = activation above about 7.5%;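 note: 0% = vehicle and 100% = reference activator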
MOR-DOR ag – agonists of OPRM1-OPRD1 heterodimerization, primary screen, cell-based, luminescence; Mu-type opioid receptor (Homo sapiens) + Delta-type opioid receptor (Homo sapiens), …; cells; activation, % at 9.3 µM; 0.3% of 340,000 active; AID 504326, 2011;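 note: 0% = vehicle-treated cells and 100% = reference agonist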
HTR5A inv ctr – HTR5A inverse agonists in luminescence cell assay, primary screen, counter-screen for OPRM1-OPRD1 heterodimer inverse agonist project, full-deck HTS. HTR5A cell line, inverse agonism. inhibition, % at 9.3 µM. 0.083% of 340,000 active; in the data active = inhibition mostly above about 23%, no sharp cut-off; inactive = mostly below about 18%;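 note: 0% = cells with DMSO and 100% = no-cell wells with DMSO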
HTR5A ag ctr – HTR5A agonists in luminescence cell assay, primary screen, counter-screen for OPRM1-OPRD1 heterodimer agonist project, full-deck HTS. cell-based. 5-hydroxytryptamine receptor 5A (Homo sapiens), P47898. activation, % at 9.3 µM. AID 504692, 2011. 0.61% of 340,000 active; in the data active = activation mostly above about 9.5%, no sharp cut-off; inactive = mostly below about 7.6%;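 note: 0% = cells with vehicle only and 100% = reference agonist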
OPRM1-OPRD1 inv – inverse agonists of MOR-DOR heterodimerization, primary screen, cell-based, luminescence | cell-based MOR-DOR heterodimer luminescence, inverse agonism | inhibition, % at 9.3 µM | 0.21% of 340,000 active | AID 504357, 2011; in the data active = inhibition above about 22%, passing the limit was not always enough;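 note: 0% = cells with DMSO and 100% = wells without cells with DMSO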
OPRM1-D1 ag cf – agonists of MOR-DOR heterodimerization, confirmation, cell-based, luminescence | cells, luminescence complementation | activation, % at 9.3 µM | shares compounds with MOR-DOR ag | 45% of 830 active;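 note: 0% = vehicle-treated cells and 100% = reference agonist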
HTR5A ag ctr2 – HTR5A agonists in cells, counter-screen for OPRM1-OPRD1 heterodimer agonist project, cell-based, luminescence. shares compounds with MOR-DOR ag. 8% of 830 active. HTR5A agonist counterscreen. activation, % at 9.3 µM; in the data active = activation above about 17%;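 note: 0% = vehicle-treated cells and 100% = reference agonist response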
* = called active by the depositor; i = inactive; · = no result shown. Sampled rows, rich in hits. Any-hit rate of the full collection: about 1.9%. Cut-off read from the data, not from the text of the source, unless noted: active = activation above about 18%; inactive = the rest.

SMILES	MsrA inh	bovine MsrA act	MOR-DOR ag	HTR5A inv ctr	HTR5A ag ctr	OPRM1-OPRD1 inv	OPRM1-D1 ag cf	HTR5A ag ctr2
CCOC(=O)C1=CCN(S(=O)(=O)c2ccc(Br)cc2)C1c1ccc(F)cc1 (stereo not given)	-0.2	·	·	·	·	·	·	·
N#Cc1cc(-c2ccccc2)nnc1Oc1ccccc1	0.5	-10.0	1.6	4.5	-1.8	-6.8	·	·
Cn1c(=N)n(CC(=O)c2ccc(Br)cc2)c2ccccc21	0.9	-2.6	34.0*	21.8	0.4	-180.1	24.9*	0.2
O=C(Nc1cccc(-c2nc3ccccc3[nH]2)c1)c1cccc(NC(=O)c2ccco2)c1	2.0	-1.3	88.2*	12.6	7.2	-458.6	-2.0	-0.9
CCN(CC)CCn1c2ccccc2c(=O)c2c(O)ccc(O)c21	0.4	-3.4	19.5*	-2.1	0.6	-100.2	9.4	0.5
COc1cc(/C=N/NC(N)=S)ccc1OCC(=O)Nc1ccc(C)c(C)c1	1.6	-1.7	22.2*	7.2	-2.8	-125.0	10.2	0.0
COc1ccc(NS(=O)(=O)c2ccc(O)c(NC(=O)c3cc4c(C)nn(-c5ccc(F)cc5)c4s3)c2)cc1	·	6.4	20.4*	1.1	-0.4	-122.7	51.0*	1.3
C[C@@H]1CNCCN1c1ccc(N2CCN(Cc3ccccc3)[C@@H](C)C2)c(C#N)c1	-0.4	·	·	·	·	·	·	·
COCC#Cc1cnc2c(c1)C(=O)N([C@@H](C)CO)C[C@H](C)[C@H](CN(C)C(=O)c1ccc3c(c1)OCO3)O2	-0.2	·	·	·	·	·	·	·
Cc1sc2nc3n(c(=O)c2c1C)CCCS3	1.6	-3.5	-0.8	6.3	-2.1	4.6	·	·
CC(=O)Cc1cc(O)c2ccccc2c1OC(=O)c1ccc(Br)cc1	0.3	-2.6	19.8*	0.8	8.3	-100.6	10.9	13.2
Cc1noc(C)c1S(=O)(=O)N(C)C[C@@H]1OCc2cn(nn2)CCCC(=O)N([C@H](C)CO)C[C@H]1C	0.9	·	·	·	·	·	·	·
C[C@H](CO)N1C[C@H](C)[C@H](CN(C)C(=O)Nc2cccc(F)c2)OCc2cnnn2CCCC1=O	0.1	·	·	·	·	·	·	·
O=C(N[C@H](C(=O)N1CCC[C@H]1C(=O)NC1CCCC1)c1ccccc1)C1CCCC1	0.7	·	·	·	·	·	·	·
CSc1ccc(/C=C(\C#N)C(=O)NC2CCCCC2)cc1	-0.6	5.1	-1.6	16.1	-6.0	9.3	·	·
Cc1ccc(OCC(=O)N(Cc2ccc(N(C)C)cc2)C2CCS(=O)(=O)C2)cc1 (stereo not given)	-0.1	-2.8	-1.2	-39.8	6.4	6.7	·	·
CC(CC(=O)N(C)CC(=O)Nc1ccc(N2CCOCC2)cc1)c1ccccc1 (stereo not given)	0.7	-4.1	-0.3	7.8	-2.6	2.0	·	·
CCN1C(c2ccccc2)=C(c2ccccc2)S/C1=C\C=C1/SC(=S)N(C)C1=O	0.2	-3.6	137.1*	-16.3	12.9	i	12.8	5.8
COc1ccc(S(=O)(=O)O/N=C2\CCSc3ccc(C)cc32)cc1	0.5	-2.6	4.7	-6.6	-1.8	-21.4	·	·
CCN1C(c2ccccc2)=C(c2ccccc2)S/C1=C/C=C1\SC(=S)N(C)C1=O	-0.3	-3.3	47.7*	-31.2	10.9	-298.6	441.1*	29.2*
Cc1ccc(-c2nnn(CC(=O)Nc3ccc(S(=O)(=O)N4CCC(C)CC4)cc3)n2)cc1	-0.2	-1.8	46.6*	-65.3	15.1*	-229.6	26.0*	8.2
O=C(Nc1nc(-c2cc(F)ccc2F)cs1)C1=NN(c2ccccc2)C(=O)CC1	0.8	-6.5	-1.8	2.8	-1.1	9.0	·	·
O=C(CSc1ccccc1)Nc1ccc(-c2nc3ccccc3[nH]2)cc1	1.0	-4.4	21.5*	-32.5	7.6	-111.5	4.7	-2.2
O=C(/C=C(\Nc1cccc(Cl)c1F)c1ccccc1)c1ccccc1	0.5	·	·	·	·	·	·	·
Cc1cc(-c2nn(-c3ccccc3F)cc2CN2CCN(c3ccccn3)CC2)c(C)s1	0.2	-1.6	27.6*	2.9	-1.1	-134.8	3.4	-0.4
COC(=O)[C@]12C[C@H](CC(=O)NCc3cccs3)C(=O)N(Cc3ccccc3)C1=C[C@H](C(C)C)O[C@@H]2C1CC1	-0.2	·	·	·	·	·	·	·
